Pf Dd2 inh: Plasmodium falciparum Dd2 growth inhibition. P. falciparum Dd2 growth, SYBR Green, 72 h. 120,000 compounds, 4.3% hits. Potency, µM (series often up to 28.9 µM), actives largely listed as inhibitors; active = well fitted inhibition curve with a large enough effect; also: nearly all actives have a fitted effect of over 65% in size
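Readout: SYBR Green fluorescence, 485 nm excitation, 535 nm emission, after ~16 h lysis at 37C. Before that, Dd2-infected red cells (2.5% hematocrit) grew 72 h with compound, 29 uM top final concentration.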
Numbers stand for hits; 0 = inactive; ! = not active in a repeat; [ ] = remark or other dose. Many of the other results were omitted from the sample, so hits are more common in it than they were.

SMILES	Pf Dd2 inh
CCCN1C(=O)CC[C@H]2CN(c3cc(OC)nc(N)n3)CC[C@H]21	0
Cc1cccc(N(C)c2ccc3nnc(-c4cc(C(=O)N(C)C)ccn4)n3n2)c1	0
COc1ccc(F)cc1C(=O)NCc1c(C)ncc2c1CCNC2	0
CC(C)CCNC(=O)Cn1c(-c2cccs2)cc2cc(F)ccc21	4.5µM
O=C(NC1CCCN(c2cc(-c3ccc(F)cc3)[nH]n2)C1)c1ccoc1 (stereo not drawn)	0
CCc1cccc2c(C(CC(=O)NCc3ccc4c(c3)OCO4)c3ccc(OC)c(OC)c3)c[nH]c12 (stereo not drawn)	3.98µM
CNC(=O)CN(C)Cc1cc(Cl)ccc1OCC(O)CN1CCCCCC1 (stereo not drawn)	2.8µM
COc1ccc(NC(=O)Cn2ccn3nc(-c4ccccc4)c(CO)c3c2=O)cc1	0
O=C(NC[C@H]1O[C@H](Cc2cc(COc3ccccc3)on2)CC[C@@H]1O)Nc1ccccc1	0
CN1C[C@H](NC(=O)Nc2ccccc2)CCC[C@@H](C(=O)NCc2cc(F)cc(F)c2)CC1=O	0
O=C(c1ccccn1)N1CCC2(CC1)NC(=O)N(Cc1ccccc1Cl)C2=O	0
CN1C(=O)C2(CCN(C(=O)CCC3CCCCC3)CC2)c2ccccc21	5µM
COc1ccc(NC(=O)c2c(NC(=O)COc3ccccc3)sc3c2CCC(C)C3)cc1 (stereo not drawn)	0
COc1ccc2c(CNCc3ccco3)c(C(=O)O)n(Cc3ccccc3)c2c1	0
Cc1cc(C)cc(NC(=O)C2CC(=O)N(c3n[nH]c4cccc(F)c34)C2)c1 (stereo not drawn)	0
Cc1ccc(-c2ccccc2C=O)cc1Cl	0
O=C(Nc1nc2n(n1)C(c1ccc(F)cc1)C=C(c1ccc(Cl)cc1)N2)c1ccco1 (stereo not drawn)	8.9µM
O=C(c1cccc(Cl)c1)N1CCC2(C1)C(=O)N(CCc1ccccc1)c1ccccc12 (stereo not drawn)	7.9µM!
COCC1CN(C(=O)c2ccc(C)c(C)c2)CC12CCNCC2 (stereo not drawn)	0
Cc1cc(C)c(S(=O)(=O)c2nnn3c2nc(NCCCOC(C)C)c2ccccc23)c(C)c1	0
Cc1ccc(C)c(-n2cc(CN(C)CCO)c(-c3ccccc3)n2)c1	0
O=C(CCc1cc(=O)[nH]o1)N[C@H](c1ccccn1)C1CC(O)C1 (stereo partly drawn)	0
C=CCNc1ccccc1C(=O)NC(C(=O)O)c1c(C)n[nH]c1C (stereo not drawn)	0
O=C(NCc1ccccc1F)[C@H]1CN(Cc2ccccc2)C[C@H]1C(=O)O	0
CC(C)N1CCCC2(CCN(C(=O)C3(Cn4ccnc4)CC3)C2)C1=O (stereo not drawn)	0
SMILES	Pf Dd2 inh
CN1CCC(Oc2nccnc2N2CCc3ccccc3C2)C1 (stereo not drawn)	8.9µM
CCCNC(=O)C(NC(=O)c1cccc(OC)c1)C1CCN(C(=O)COC)CC1 (stereo not drawn)	0
CC(C)C[C@@H]1N[C@H](C(=O)NCc2ccco2)Cc2cn(Cc3nccn3C)c3cccc1c23	0
O=C(O)CCCc1nc(-c2ccncc2)nn1C1Cc2ccccc2C1	0
CC(C)(C)OC(=O)N1CCC(c2c(C(=O)N3CCN(c4ccccn4)CC3)cnn2-c2ccccc2)CC1	0
CS(=O)(=O)N1CCC(C2CCN(C(=O)Cc3cccc(F)c3)C2)CC1 (stereo not drawn)	0
COc1ncccc1-c1cc2c(nc1-c1ccccc1)nc(C(=O)NCCN(C)C)n2C	0
Cn1nc(C2CCNCC2)n(CCc2ccccc2)c1=O	0
COc1cccc(NC(=O)Cn2c(=O)n(Cc3ccc(C(=O)NCc4ccc(C)cc4)cc3)c(=O)c3ccccc32)c1	0
O=C(Nc1ccccc1F)N1CCC2(CCCN(C3CCCCC3)C2=O)C1 (stereo not drawn)	0
Cc1ccc(CCNC(=O)C2CC(=O)N(CCc3ccccc3)C2)cc1 (stereo not drawn)	0
CC(=O)Nc1ccc(C)cc1S(=O)(=O)NCCn1c(C)cnc1C1CCC1	0
COC[C@@H]1CN(S(C)(=O)=O)C[C@H]1c1ccncc1	0
COc1cccc(CNC(=O)N2CCCC(Cn3cnc4cccnc43)C2)c1 (stereo not drawn)	0
CCC(=O)Nc1cc(C(=O)NCC(C)C)c2ccc(C)nc2c1	0
COCCOC1CCOC2(CCN(C(=O)c3ccc(OC)cc3)CC2)C1 (stereo not drawn)	0
O=C(C1CC(=O)N(c2n[nH]c3ccccc23)C1)N1CCN(CCc2ccccn2)CC1 (stereo not drawn)	0
O=C(Nc1nccs1)C1CC(=O)N(c2n[nH]c3ccccc23)C1 (stereo not drawn)	0
CC(C)c1noc(-c2cn(C3CCN(C(=O)c4ccc(Cl)cc4)C3)nn2)n1 (stereo not drawn)	0
O=C(c1cccnc1)N1CCC2(CC1)CC(N(C(=O)c1ccccc1)C1CC1)CCO2 (stereo not drawn)	0
O=c1oc2c(CN3CCCC3)c(O)ccc2cc1-c1ccccc1	11.2µM
COc1ccc(N2CCN(c3ncnc4c3cnn4-c3ccc(C)c(Cl)c3)CC2)cc1	0
CC1Oc2ccc(NC(=O)c3ccc(F)cc3F)cc2CN(Cc2ccc(Cl)cc2)C1=O (stereo not drawn)	0
Cc1cc(C(=O)NCc2cccnc2N2CCCC(O)C2)c(C)o1 (stereo not drawn)	0
CC1(C)CC(=O)C=C(C(=O)N2CCCC(N3CCN(c4ccccc4F)CC3)C2)O1 (stereo not drawn)	0
SMILES	Pf Dd2 inh
COCCCNC(=O)C1CC(=O)N(c2n[nH]c3ccccc23)C1 (stereo not drawn)	0
COc1cc(NC(=O)CN2C(=O)NC3(CCC(C)CC3)C2=O)cc(OC)c1 (stereo not drawn)	0
Cc1cccc(Cn2c(SCc3ccc(C(=O)NCCc4ccccc4)cc3)nc3cccnc32)c1	11.2µM
CC1CCN(c2nc3c(S(=O)(=O)c4cccc(Cl)c4)nnn3c3ccsc23)CC1	13µM
Cc1nccn1CC(=O)N1CCC2(CC1)CNC(C(=O)O)C2 (stereo not drawn)	0
COCC1CN(C2CCC2)CC12CCN(C(=O)CCn1cc(C)cn1)CC2 (stereo not drawn)	0
COCc1nc(-c2ccc(OC3CCN(Cc4ccc(C(F)(F)F)cc4)C3)cc2)no1 (stereo not drawn)	0[5.79 µM]
CC(C)N1CC2(C1)C(=O)N(Cc1ccccc1F)C(=O)[C@@H]1C[C@@H](O)CN12	0
COCCN1Cc2ccc(Nc3cccnc3)nc2C(C)(C(=O)Nc2cccc(F)c2)C1 (stereo not drawn)	8.91µM
CC(C)=CC(=O)N1CC[C@H](NC(=O)NC2CCCCC2)[C@H]1C(=O)N[C@H](Cc1c[nH]c2ccccc12)C(N)=O	0
CCN(CC)S(=O)(=O)c1ccc2oc(C(=O)Nc3ccc(Br)cc3F)c(C)c2c1	0
O=C(Nc1ccccc1)N[C@H]1[C@H](O)[C@@H](N2CCN(c3ccccc3)CC2)[C@@H]2OC[C@H]1O2	0
Cn1nc(C(=O)N2CCCCCCNC(=O)[C@@H]3CCCC[C@@H]32)c2ccccc21	2.2µM
CCOCC(=O)N1CCC(C2CCN(S(C)(=O)=O)CC2)C1 (stereo not drawn)	0
CCOC(=O)c1[nH]c(C)c(CCC(=O)N2CCN(c3cc(Cl)ccc3C)CC2)c1C	0.56µM
O=C(c1ccc(Cl)cc1)N1CC2(CCN(Cc3ccc(Cl)cc3)CC2)Cc2ccccc21	12.6µM
CC(=O)N1CCC(NC[C@@H]2C=C(C)[C@H](Cc3nc4ccc(F)cc4[nH]3)C[C@H]2C(C)C)CC1	11µM
Cc1ccc(-c2nnc(Nc3cccc(O)c3)c3ccccc23)cc1S(=O)(=O)N1CCN(C)CC1	10µM
COc1ccc(NC(=O)Cn2cc(C(=O)C3CCCCC3)c3ccccc32)cc1	0
O=C(c1cc(-c2ccc(Br)cc2)n[nH]1)N1CCN(S(=O)(=O)c2ccc(Br)cc2)CC1	8.9µM
FC(F)(F)c1ccc(N2C3CCC2CN(Cc2ccc(-c4ccccc4)cc2)C3)cc1	0
Cn1nccc1C(=O)N1CCC2(CCCCO2)CC1	0
Cc1cccc(CN2CCN(Cc3nc(-c4ccco4)oc3C)C(C)C2=O)c1 (stereo not drawn)	13µM

Bioassay records deposited in PubChem BioAssay by National Center for Advancing Translational Sciences (NCATS).
